How the values were obtained:
Assay in all cases: DAPPL (digital affinity profiling via proximity ligation, sequencing); 10 mM Tris-HCl pH 7.5, 50 mM NaCl, 1 mM DTT, 4% glycerol, room temperature, 30 min; GST-TFs on glutathione beads, 16-mer random dsDNA library, 0.1% formaldehyde crosslink after washing; high values mean tight binding
[1] = molecular target: ETV5 (Homo sapiens, UniProt P41161 1-510); conditions: protein: recombinant; tags: N-terminal GST; dsDNA, one strand shown
How it was run: (§1)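 Pools of DNA-barcoded human transcription factors, expressed in yeast as GST fusions on glutathione beads and combined with a tag-only sample, were incubated with 200 nmole of a 16-mer random double-stranded DNA library. Incubation took 30 min at room temperature in Tris/NaCl/DTT/glycerol buffer and was followed by washing, 0.1% formaldehyde crosslinking, proximity ligation (BsaI/T4 ligase, 1 h, 37 °C), PCR amplification and sequencing on an Illumina NextSeq500. Binding signal is the ratio of a hexamer's read frequency for a factor to its frequency for the tag-only sample.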

[2] = molecular target: HSF1 (Homo sapiens, UniProt Q00613 1-529); conditions: protein: recombinant; tags: N-terminal GST; chain copies: 3; dsDNA, one strand shown
Sequence of HSF1 (Q00613 whole entry): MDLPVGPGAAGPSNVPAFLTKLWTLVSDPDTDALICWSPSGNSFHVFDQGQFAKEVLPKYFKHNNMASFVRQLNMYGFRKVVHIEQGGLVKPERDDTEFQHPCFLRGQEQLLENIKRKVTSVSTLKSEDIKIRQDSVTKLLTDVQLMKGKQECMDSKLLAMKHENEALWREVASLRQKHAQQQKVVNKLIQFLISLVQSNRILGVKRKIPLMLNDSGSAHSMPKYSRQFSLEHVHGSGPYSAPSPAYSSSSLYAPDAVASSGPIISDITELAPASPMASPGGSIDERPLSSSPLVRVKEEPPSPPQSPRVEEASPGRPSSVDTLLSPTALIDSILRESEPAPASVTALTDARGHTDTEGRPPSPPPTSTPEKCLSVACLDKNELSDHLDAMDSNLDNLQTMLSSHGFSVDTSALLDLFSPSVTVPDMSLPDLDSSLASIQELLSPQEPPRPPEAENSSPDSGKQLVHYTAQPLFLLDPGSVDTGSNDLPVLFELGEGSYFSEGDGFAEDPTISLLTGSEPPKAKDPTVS
How it was run: as §1

[3] = molecular target: T1, SPIC (Homo sapiens, UniProt Q8N5J4 1-248); conditions: protein: recombinant; tags: N-terminal GST; dsDNA, one strand shown
T1 sequence: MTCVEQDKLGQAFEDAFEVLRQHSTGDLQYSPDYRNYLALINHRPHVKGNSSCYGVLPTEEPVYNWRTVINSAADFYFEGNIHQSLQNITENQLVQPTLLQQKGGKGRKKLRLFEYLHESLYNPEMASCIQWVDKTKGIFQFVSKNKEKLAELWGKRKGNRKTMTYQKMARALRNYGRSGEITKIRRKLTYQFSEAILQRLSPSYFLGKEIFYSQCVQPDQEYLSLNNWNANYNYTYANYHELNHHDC
How it was run: as §1

[4] = molecular target: ELF4 (Homo sapiens, UniProt Q99607 1-663); conditions: protein: recombinant; tags: N-terminal GST; dsDNA, one strand shown
Sequence of ELF4 (Q99607 whole entry): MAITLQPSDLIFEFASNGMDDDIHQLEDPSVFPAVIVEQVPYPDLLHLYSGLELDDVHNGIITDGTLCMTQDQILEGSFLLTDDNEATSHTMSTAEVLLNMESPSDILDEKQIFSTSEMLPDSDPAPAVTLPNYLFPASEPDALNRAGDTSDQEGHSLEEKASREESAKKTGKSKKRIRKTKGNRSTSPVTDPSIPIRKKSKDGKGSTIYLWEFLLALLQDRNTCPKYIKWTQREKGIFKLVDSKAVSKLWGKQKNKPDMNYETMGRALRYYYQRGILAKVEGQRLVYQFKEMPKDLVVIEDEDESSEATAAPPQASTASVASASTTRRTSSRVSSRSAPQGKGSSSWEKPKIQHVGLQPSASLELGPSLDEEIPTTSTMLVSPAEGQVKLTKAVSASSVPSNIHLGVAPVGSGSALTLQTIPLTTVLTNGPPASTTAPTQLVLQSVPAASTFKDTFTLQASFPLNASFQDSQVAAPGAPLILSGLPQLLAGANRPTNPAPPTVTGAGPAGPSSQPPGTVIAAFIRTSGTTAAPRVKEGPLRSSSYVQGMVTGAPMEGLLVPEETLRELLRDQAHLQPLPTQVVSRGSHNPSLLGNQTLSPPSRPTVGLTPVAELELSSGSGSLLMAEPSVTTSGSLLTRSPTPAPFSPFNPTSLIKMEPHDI
How it was run: as §1

[5] = molecular target: T2, ELK4 (Homo sapiens, UniProt P28324-2 1-405); conditions: protein: recombinant; tags: N-terminal GST; dsDNA, one strand shown
T2 sequence: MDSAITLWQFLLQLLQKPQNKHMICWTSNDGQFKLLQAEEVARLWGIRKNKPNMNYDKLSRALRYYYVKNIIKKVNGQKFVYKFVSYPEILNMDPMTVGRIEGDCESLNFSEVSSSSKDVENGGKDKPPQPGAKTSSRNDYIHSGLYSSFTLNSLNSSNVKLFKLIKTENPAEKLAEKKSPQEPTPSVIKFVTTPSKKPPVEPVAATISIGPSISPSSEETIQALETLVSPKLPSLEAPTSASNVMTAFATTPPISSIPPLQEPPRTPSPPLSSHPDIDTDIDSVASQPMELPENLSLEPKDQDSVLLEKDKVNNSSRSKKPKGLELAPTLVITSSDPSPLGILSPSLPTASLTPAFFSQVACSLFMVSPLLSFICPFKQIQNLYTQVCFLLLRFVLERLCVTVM
How it was run: as §1

[6] = molecular target: T3, ETV2 (Homo sapiens, UniProt O00321 1-342); conditions: protein: recombinant; tags: N-terminal GST; dsDNA, one strand shown
T3 sequence: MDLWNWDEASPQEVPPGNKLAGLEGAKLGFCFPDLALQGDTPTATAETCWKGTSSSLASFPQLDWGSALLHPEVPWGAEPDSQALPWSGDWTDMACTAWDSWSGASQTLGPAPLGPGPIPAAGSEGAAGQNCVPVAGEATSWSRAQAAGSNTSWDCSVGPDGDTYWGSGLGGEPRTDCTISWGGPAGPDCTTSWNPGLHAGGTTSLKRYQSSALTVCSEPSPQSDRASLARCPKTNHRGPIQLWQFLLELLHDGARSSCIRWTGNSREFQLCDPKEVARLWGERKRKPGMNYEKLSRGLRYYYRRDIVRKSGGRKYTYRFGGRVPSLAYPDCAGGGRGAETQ
How it was run: as §1

[7] = molecular target: T4, ELF3 (Homo sapiens, UniProt P78545 1-371); conditions: protein: recombinant; tags: N-terminal GST; dsDNA, one strand shown
T4 sequence: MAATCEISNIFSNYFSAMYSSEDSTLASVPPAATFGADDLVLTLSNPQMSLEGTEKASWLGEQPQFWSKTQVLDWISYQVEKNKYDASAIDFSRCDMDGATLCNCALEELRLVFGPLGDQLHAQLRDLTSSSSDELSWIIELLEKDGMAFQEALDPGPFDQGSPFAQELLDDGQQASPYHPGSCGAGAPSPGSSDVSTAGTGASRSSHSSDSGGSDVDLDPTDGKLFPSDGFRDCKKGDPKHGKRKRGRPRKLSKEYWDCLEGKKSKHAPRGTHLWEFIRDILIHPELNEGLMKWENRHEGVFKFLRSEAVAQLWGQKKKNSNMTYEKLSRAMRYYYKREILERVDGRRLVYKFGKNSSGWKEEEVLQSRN
How it was run: as §1

[8] = molecular target: CRX (Homo sapiens, UniProt O43186 1-299); conditions: protein: recombinant; tags: N-terminal GST; dsDNA, one strand shown
Sequence of CRX (O43186 whole entry): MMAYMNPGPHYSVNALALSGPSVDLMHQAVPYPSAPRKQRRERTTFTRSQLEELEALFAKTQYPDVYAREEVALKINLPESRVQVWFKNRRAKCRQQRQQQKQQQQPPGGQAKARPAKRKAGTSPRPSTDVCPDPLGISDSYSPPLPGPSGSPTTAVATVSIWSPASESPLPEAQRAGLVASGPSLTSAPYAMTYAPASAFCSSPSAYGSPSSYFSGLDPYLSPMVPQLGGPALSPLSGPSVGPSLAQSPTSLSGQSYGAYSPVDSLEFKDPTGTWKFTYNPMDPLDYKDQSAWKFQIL
How it was run: as §1

[9] = molecular target: ETV1 (Homo sapiens, UniProt P50549 1-477); conditions: protein: recombinant; tags: N-terminal GST; dsDNA, one strand shown
Sequence of ETV1 (P50549 whole entry): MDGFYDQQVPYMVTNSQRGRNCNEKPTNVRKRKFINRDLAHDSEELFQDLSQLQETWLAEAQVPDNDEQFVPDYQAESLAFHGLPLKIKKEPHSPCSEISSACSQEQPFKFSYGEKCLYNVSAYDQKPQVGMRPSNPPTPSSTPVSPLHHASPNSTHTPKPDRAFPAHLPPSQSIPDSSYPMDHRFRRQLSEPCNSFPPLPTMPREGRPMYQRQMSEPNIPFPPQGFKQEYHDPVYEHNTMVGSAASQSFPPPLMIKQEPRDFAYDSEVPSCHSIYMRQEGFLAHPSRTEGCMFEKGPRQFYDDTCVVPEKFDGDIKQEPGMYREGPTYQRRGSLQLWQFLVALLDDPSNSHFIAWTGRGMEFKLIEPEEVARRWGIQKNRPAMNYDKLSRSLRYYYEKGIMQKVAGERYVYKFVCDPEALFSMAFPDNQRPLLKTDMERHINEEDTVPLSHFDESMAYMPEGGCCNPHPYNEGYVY
How it was run: as §1

Sequence of ETV5 (P41161 whole entry, the tested form may be a part): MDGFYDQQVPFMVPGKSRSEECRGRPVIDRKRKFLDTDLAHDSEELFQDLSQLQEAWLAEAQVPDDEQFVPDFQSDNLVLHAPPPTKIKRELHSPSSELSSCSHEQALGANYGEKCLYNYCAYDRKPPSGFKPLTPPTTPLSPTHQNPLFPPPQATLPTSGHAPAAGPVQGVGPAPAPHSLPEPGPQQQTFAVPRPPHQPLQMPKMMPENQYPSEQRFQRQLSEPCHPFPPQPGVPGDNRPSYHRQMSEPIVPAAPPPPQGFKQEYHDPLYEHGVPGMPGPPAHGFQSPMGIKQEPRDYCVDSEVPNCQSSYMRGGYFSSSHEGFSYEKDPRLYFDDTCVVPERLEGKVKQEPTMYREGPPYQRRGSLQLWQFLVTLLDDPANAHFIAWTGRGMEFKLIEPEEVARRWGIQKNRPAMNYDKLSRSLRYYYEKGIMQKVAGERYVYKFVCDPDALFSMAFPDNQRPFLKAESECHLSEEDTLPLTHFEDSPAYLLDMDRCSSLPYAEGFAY

**Q.** How did the binding signal [1] turn out when AAGAAG was run?
**A.** The binding signal was 1.08 fold enrichment (6-mer frequency, TF over GST control).

**Q.** And the binding signal [2]?
**A.** Its binding signal is 1.44 fold enrichment (6-mer frequency, TF over GST control).

**Q.** And the binding signal [3]?
**A.** The binding signal was 1.23 fold enrichment (6-mer frequency, TF over GST control).

**Q.** What about the binding signal [4] of the same sequence?
**A.** Its binding signal is 1.06 fold enrichment (6-mer frequency, TF over GST control).

**Q.** What about the binding signal [5] of the same sequence?
**A.** Its binding signal is 1.18 fold enrichment (6-mer frequency, TF over GST control).

**Q.** What about the binding signal [6] of the same sequence?
**A.** Its binding signal is 1.19 fold enrichment (6-mer frequency, TF over GST control).

**Q.** What about the binding signal [7] of the same sequence?
**A.** Its binding signal is 1.26 fold enrichment (6-mer frequency, TF over GST control).

**Q.** And the binding signal [8]?
**A.** The binding signal was 1.21 fold enrichment (6-mer frequency, TF over GST control).

**Q.** What about the binding signal [9] of the same sequence?
**A.** Its binding signal is 1.1 fold enrichment (6-mer frequency, TF over GST control).

— publication PMC7862700, “An all-to-all approach to the identification of sequence-specific readers for epigenetic DNA modifications on cytosine”
